Results filed as inconclusive are left out. The source made the active and inactive calls. Unless noted, the call rests on the fitted dose curve; in most records, active means well fitted curve in the direction sought with a large enough effect; inconclusive means small, poorly fitted or top-dose-only effect, or another doubt; inactive means no such curve, though single readings can be large; an effect the other way counts as inactive or inconclusive. Numbered stars: 1 amine (or outer) side, 2 acyl side, 3 side chain; on linkers, the order of the positions; unused ones are H or OH. Bridge positions count the residues as written; N and C are the ends. Square brackets hold non-standard residues; d marks the D form. Peptide text beside a SMILES is read from it. * marks the point of attachment. ξ: configuration not given here. ΔAla(Z-3-ureido) = NC(=O)N/C=C(\N)C(=O)O; ξDab(CH2SO3H) = NC(CCNCS(=O)(=O)O)C(=O)O; X1 = NC1=NCCC(C(N[*:1])C(=O)[*:2])N1; Heptanoyl(6-Me) = CC(C)CCCCC(=O)*; ξβ3hOrn = NCCCC(N)CC(=O)*; Orn = NCCC[CH](N)C(=O)O; Dab = NCC[CH](N)C(=O)O; Dap = NC[CH](N)C(=O)O
Tests used:
[1] = S16 Schwann cell viability assay (CellTiter-Glo assay) (AID 624031); conditions: S16 rat Schwann cells viability, 24 h; series mostly up to 57.5 µM; further: nearly all actives have a fitted effect of over 70% in size; further: potency means the concentration at half of the fitted maximal effect
In short: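 Parental S16 cells, 24 h compound, 37 °C. ATP-luminescence viability; DMSO = 0% activity, empty wells as reference; curves classified by fit quality and efficacy.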

CP215 = test: qHTS profiling for inhibitors of Plasmodium falciparum proliferation (AID 504749); further: nearly all actives have a fitted effect of over 60% in size; further: potency means the concentration at half of the fitted maximal effect; conditions: P. falciparum in erythrocytes, SYBR Green DNA, 72 h; series mostly up to 28.7 µM
In short: (§1)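 P. falciparum-infected erythrocytes (0.3% parasitemia, 2.5% hematocrit) incubated with compound 72 h at 37 C, 5% CO2. Parasite DNA detected by SYBR Green after lysis, overnight at room temperature; normalised to 0.29 uM artemisinin and DMSO.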

CP256 = test: as above; conditions: P. falciparum in erythrocytes, SYBR Green DNA, 72 h; series mostly up to 28.7 µM
In short: as §1

CP260 = test: as above; conditions: P. falciparum in erythrocytes, SYBR Green DNA, 72 h; series mostly up to 28.7 µM
In short: as §1

DIV14 = test: as above; conditions: P. falciparum in erythrocytes, SYBR Green DNA, 72 h; series mostly up to 28.7 µM
In short: as §1

DIV17 = test: as above; conditions: P. falciparum in erythrocytes, SYBR Green DNA, 72 h; series mostly up to 28.7 µM
In short: as §1

ICS = test: as above; conditions: P. falciparum in erythrocytes, SYBR Green DNA, 72 h; series mostly up to 28.7 µM
In short: as §1

W2 = test: as above; conditions: P. falciparum in erythrocytes, SYBR Green DNA, 72 h; series mostly up to 28.7 µM
In short: as §1

[2] = target: Cytochrome P450 3A4 (Homo sapiens) (UniProt P08684); test: qHTS Assay for Activators of Cytochrome P450 3A4 (AID 885); conditions: recombinant CYP3A4, Luciferin-PPXE luminescence, 60 min; series mostly up to 57.1 µM; further: nearly all actives have a fitted effect of over 65% in size
Cytochrome P450 3A4 (Homo sapiens), sequence (P08684 whole entry, looked up): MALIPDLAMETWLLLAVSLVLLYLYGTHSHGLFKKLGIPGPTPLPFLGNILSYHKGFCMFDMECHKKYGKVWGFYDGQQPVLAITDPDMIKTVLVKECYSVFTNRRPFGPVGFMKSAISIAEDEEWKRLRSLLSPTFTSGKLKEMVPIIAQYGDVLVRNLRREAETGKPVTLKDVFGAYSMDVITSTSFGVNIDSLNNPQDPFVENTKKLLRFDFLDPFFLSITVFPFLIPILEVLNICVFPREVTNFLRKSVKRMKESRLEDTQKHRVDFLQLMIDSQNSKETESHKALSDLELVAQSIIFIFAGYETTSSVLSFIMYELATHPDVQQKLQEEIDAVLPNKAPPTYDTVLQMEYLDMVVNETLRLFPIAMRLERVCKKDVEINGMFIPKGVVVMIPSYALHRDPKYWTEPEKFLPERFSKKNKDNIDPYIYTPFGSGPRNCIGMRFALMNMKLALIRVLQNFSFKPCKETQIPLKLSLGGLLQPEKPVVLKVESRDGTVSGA
In short: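 Signal was normalized against complete inhibition by 57 uM ketoconazole. The reaction used 20nM CYP3A4 with 25uM Luciferin-PPXE, 10-min compound preincubation and a 60-min NADPH-supported step at RT.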

[3] = target: Cytochrome P450 2C19 (Homo sapiens) (UniProt P33261); test: qHTS Assay for Inhibitors and Substrates of Cytochrome P450 2C19 (AID 899); conditions: recombinant CYP2C19, luciferin-H EGE luminescence; series mostly up to 11.4 µM; further: on the % scale 0 is the no-effect control and ±100 the full control effect; nearly all actives have a fitted effect of over 60% in size
Cytochrome P450 2C19 (Homo sapiens), sequence (P33261 whole entry, looked up): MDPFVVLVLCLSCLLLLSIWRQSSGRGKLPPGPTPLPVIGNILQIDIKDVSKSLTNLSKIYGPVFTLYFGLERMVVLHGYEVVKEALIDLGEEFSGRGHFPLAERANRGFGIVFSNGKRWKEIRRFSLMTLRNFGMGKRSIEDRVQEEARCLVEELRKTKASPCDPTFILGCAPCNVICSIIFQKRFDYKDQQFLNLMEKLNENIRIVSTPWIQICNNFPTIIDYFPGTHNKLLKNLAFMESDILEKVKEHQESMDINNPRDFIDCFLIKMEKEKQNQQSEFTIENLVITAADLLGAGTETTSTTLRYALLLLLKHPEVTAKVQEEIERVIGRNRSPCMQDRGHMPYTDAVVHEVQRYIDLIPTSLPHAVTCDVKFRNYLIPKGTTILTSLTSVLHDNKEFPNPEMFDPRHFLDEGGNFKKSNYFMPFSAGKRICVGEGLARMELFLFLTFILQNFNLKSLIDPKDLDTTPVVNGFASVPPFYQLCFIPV
In short: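 5 nM human CYP2C19 with 10uM Luciferin-H EGE (at KM) in 50mM KPO4, compound preincubated 10 min at 37C, then NADPH regeneration for 60 min at 37C. Luciferin read by luminescence after detection reagent; normalized to 57uM ketoconazole as full inhibition.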

[4] = target: Cytochrome P450 3A4 (Homo sapiens) (UniProt P08684); test: qHTS Assay for Inhibitors and Substrates of Cytochrome P450 3A4 (AID 884); conditions: recombinant CYP3A4, Luciferin-PPXE luminescence; series mostly up to 57.1 µM; further: nearly all actives have a fitted effect of over 50% in size; further: potency means the concentration at half of the fitted maximal effect
In short: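 20 nM human CYP3A4 with 25 uM Luciferin-PPXE (at KM) in 200 mM KPO4, preincubated 10 min with compound; NADPH regeneration started a 60 min RT reaction. Luciferin detected by luminescence, normalized to 57 uM ketoconazole as full inhibition.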

[5] = target: DNA dC->dU-editing enzyme APOBEC-3G (Homo sapiens) (UniProt Q9HC16); test: qHTS for inhibitors of Vif-A3G interactions: Validation (AID 588379); conditions: Vif-A3G protein interaction assay; series mostly up to 46.1 µM; further: 0% is about no effect
DNA dC->dU-editing enzyme APOBEC-3G (Homo sapiens), sequence (Q9HC16 whole entry, looked up): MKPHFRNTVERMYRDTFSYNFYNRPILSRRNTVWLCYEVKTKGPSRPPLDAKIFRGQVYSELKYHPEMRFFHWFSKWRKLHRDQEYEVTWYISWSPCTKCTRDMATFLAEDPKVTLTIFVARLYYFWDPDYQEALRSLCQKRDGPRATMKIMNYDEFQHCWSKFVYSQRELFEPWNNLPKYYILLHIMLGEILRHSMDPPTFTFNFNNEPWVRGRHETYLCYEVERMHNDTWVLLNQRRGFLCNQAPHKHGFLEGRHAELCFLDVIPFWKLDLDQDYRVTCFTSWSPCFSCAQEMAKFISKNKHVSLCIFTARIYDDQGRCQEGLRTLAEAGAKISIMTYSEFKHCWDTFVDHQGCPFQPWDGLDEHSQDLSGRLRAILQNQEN
In short: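 HeLa cells stably expressing Vif and A3G-eYFP, 700 cells/well, incubated overnight at 37 deg C, then exposed to compound overnight at 37 deg C. Inhibition of Vif-mediated degradation read as increased yellow fluorescence (Ex 488/Em 500-530) by laser-scanning cytometry.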

[6] = S16 Schwann cell PMP22 intronic element beta-lactamase assay (AID 624044; calls by dose curve; further: nearly all actives have a fitted effect of over 15% in size; further: potency means the concentration at half of the fitted maximal effect); conditions: S16 rat Schwann cells, PMP22 element beta-lactamase FRET, 24 h; series mostly up to 38.3 µM
In short: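 Rat S16 Schwann cells with beta-Lac driven by a PMP22 intronic element, compound-treated 24 h at 37 °C. LiveBLAzer FRET B/G read: 460 nm normalized to potassium clavulanate vs DMSO; 535 nm FRET as viability; concentration-effect curves classified.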

[7] = Confirmation and Secondary Assay for Modulators of Hemoglobin Beta Chain Splicing at IVS2 654 locus (AID 910); conditions: HeLa EGFP-654 splicing reporter, GFP fluorescence, 48 h; series mostly up to 46.1 µM;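 further: HeLa cells stably carrying EGFP split by mutant beta-globin IVS2-654 intron; % of control where 0% means no effect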
In short: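 HeLa cells stably expressing EGFP interrupted by β-globin IVS2-654 intron, seeded overnight in Opti-MEM/2% FCS, then treated 2 days at 37 °C. Restored splicing read as total peak GFP intensity per well by laser scanning cytometry (488 nm excitation, 500–520 nm emission); 500 nM antisense PNA as control.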

[8] = Confirmation and Secondary Assay for Modulators of Hemoglobin Beta Chain Splicing at IVS2 705 locus (AID 930); conditions: HeLa EGFP-705 splicing reporter, GFP fluorescence, 48 h; series mostly up to 46.1 µM;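 further: HeLa cells stably expressing the EGFP-705 splicing reporter; GFP fluorescence per well restored by corrected splicing of the IVS2-705 intron in EGFP; % of control where 0% means no effect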
In short: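 Fluorescence gain (488 nm laser, 500-520 nm PMT) reflects restored correct splicing of a mutant IVS2-705 intron inside EGFP in stably transfected HeLa cells after 2-day compound treatment.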

CNCC(=O)NC(CCCN=C(N)N)C(=O)NC(C(=O)NC(Cc1ccc(O)cc1)C(=O)NC(C(=O)NC(Cc1cnc[nH]1)C(=O)N1CCCC1C(=O)NC(C)C(=O)O)C(C)C)C(C)C (configuration not stated)
inactive: Potency [1] | Potency (CP215) | Potency (CP256) | Potency (CP260) | Potency (DIV14) | Potency (DIV17) | Potency (ICS) | Potency (W2)

CC(N)C(=O)NCC(=O)NC1CSSCC(C(=O)O)NC(=O)C(CO)NC(=O)C(C(C)O)NC(=O)C(Cc2ccccc2)NC(=O)C(C(C)O)NC(=O)C(CCCCN)NC(=O)C(Cc2c[nH]c3ccccc23)NC(=O)C(Cc2ccccc2)NC(=O)C(Cc2ccccc2)NC(=O)C(CC(N)=O)NC(=O)C(CCCCN)NC1=O (configuration not stated)
inactive: Potency [1] | Potency (CP215) | Potency (CP256) | Potency (CP260) | Potency (DIV14) | Potency (DIV17) | Potency (ICS) | Potency (W2)

CCCCCC(=O)c1cc(CC(C(=O)OC)C(=O)OC)cc2cc(OC)c(OC)cc12
inactive: activity change, positive = activation [2] -51.6% [at 11.4 µM] | Potency [3]

O=C(/C=C/c1ccc(O)cc1)c1c(O)cc(O)cc1O
active: Potency [4] 7940 nM
inactive: Potency [2] | Potency [5]

Cn1cc(O)nc1NC(=O)Nc1cccc(Cl)c1
inactive: Potency [1] | Potency [6] | Potency (CP215) | Potency (CP260) | Potency (DIV14) | Potency (DIV17) | Potency (ICS) | Potency (W2)

NCCCC(N)CC(=O)NCC1NC(=O)C(CO)NC(=O)C(N)CNC(=O)C(C2CCN=C(N)N2)NC(=O)/C(=C/NC(N)=O)NC1=O (stereo not drawn) (H-[Dap]S[Dap](ξβ3hOrn)[ΔAla(Z-3-ureido)][X1]; lactam 1-C; configuration not given here)
inactive: Potency [1] | Potency [6] | Potency (CP215) | Potency (CP256) | Potency (CP260) | Potency (DIV14) | Potency (DIV17) | Potency (ICS) | Potency (W2)

CC(C)CC1NC(=O)C(CCCN)NC(=O)C(C(C)C)NC(=O)C2CCCN2C(=O)C(Cc2ccccc2)NC(=O)C(CC(C)C)NC(=O)C(CCCN)NC(=O)C(C(C)C)NC(=O)C2CCCN2C(=O)C(Cc2ccccc2)NC1=O (configuration not stated) (cyclo(FPV[Orn]LFPV[Orn]L); configuration not given here)
inactive: Potency [4] | outcome [7] | outcome [8]
active: Potency [1] 4550 nM | Potency [6] 12600 nM | Potency (CP215) 1.1 nM | Potency (CP256) 4 nM | Potency (CP260) 0.9 nM | Potency (ICS) 0.3 nM | Potency (W2) 0.2 nM

CCOC(=O)C(CS)NCCN[C@@H](CS)C(=O)OCC (some centres not stated)
inactive: Potency [1] | Potency [6] | Potency (CP215) | Potency (CP256) | Potency (CP260) | Potency (DIV14) | Potency (DIV17) | Potency (ICS) | Potency (W2)

C[C@H]1O[C@@H](O[C@H]2[C@@H](O)C[C@H](O[C@H]3[C@@H](O)C[C@H](O[C@H]4CC[C@]5(C)C6CC[C@]7(C)[C@@H](C8=CC(=O)OC8)CC[C@]7(O)C6CC[C@@H]5C4)O[C@@H]3C)O[C@@H]2C)C[C@H](O)[C@@H]1O (some centres not stated)
inactive: Potency [4] | Potency [5]

COc1cccc2oc(-c3ccccc3)cc(=O)c12
inactive: Potency [2] | Potency [5]

CCC(C)C1NC(=O)C(CCNCS(=O)(=O)O)NC(=O)C(NC(=O)C(CCNCS(=O)(=O)O)NC(=O)C(NC(=O)C(CCNCS(=O)(=O)O)NC(=O)CCCCC(C)C)C(C)O)CCNC(=O)C(C(C)O)NC(=O)C(CCNCS(=O)(=O)O)NC(=O)C(CCNCS(=O)(=O)O)NC(=O)C(C(C)CC)NC1=O (configuration not stated) ({Heptanoyl(6-Me)}-[ξDab(CH2SO3H)]T[ξDab(CH2SO3H)][Dab][ξDab(CH2SO3H)]II[ξDab(CH2SO3H)][ξDab(CH2SO3H)]T; lactam 4-C; configuration not given here)
inactive: Potency [4] | outcome [7] | outcome [8] | Potency [1] | Potency [6] | Potency (DIV14) | Potency (DIV17) | Potency (ICS) | Potency (W2)

CC1CCC2[C@](C)(CO)C(O)CC[C@]2(C)C12CCC(CO)(CCO)O2 (some centres not stated)
inactive: Potency [4] | Potency [5]

Cc1csc(-c2nc3ccccc3n2C)n1
active: Potency [4] 31600 nM
inactive: Potency [2] | Potency [5]

O=C(O)c1ccccc1-c1c2cc(Br)c(=O)c(Br)c-2oc2c(Br)c(O)c(Br)cc12
inactive: Potency [6] | Potency (CP215) | Potency (CP256) | Potency (CP260) | Potency (DIV14) | Potency (DIV17) | Potency (ICS)

O=C(/C=C/c1ccccc1)c1cccs1
inactive: Potency [4] | Potency [5]

CCC1NC(=O)C(NC(=O)c2ncccc2O)C(C)OC(=O)C(c2ccccc2)NC(=O)C2CC(=O)CCN2C(=O)C(Cc2ccccc2)N(C)C(=O)C2CCCN2C1=O (configuration not stated)
inactive: Potency [1] | Potency [6] | Potency (CP215) | Potency (CP256) | Potency (CP260)

COc1cc2c(C(=O)c3ccccc3)c3c4c(cc(OC)c(OC)c4c2cc1OC)CCN3C
active: Potency [4] 1260 nM
inactive: Potency [2] | Potency [5]
